Nine compounds from PubChem BioAssay can be followed below.

SMILES strings stand for the structures. Calls of active or inactive are those of the source.

A short description of assay [1]: small molecules captured by biotinylated probe aFSTL3 – biochemical, small-molecule microarray, fluorescence 635/667, stem cell growth factor project, primary screen (AID 1064).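 Further: measures binding of the biotinylated anti-FSTL3 antibody to printed compounds.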 To be noted: higher = more signal.
The nature of assay [2]: binders from COS7 lysate, DM2A8 probe, primary screen, torsin A project, cell lysate, small-molecule microarray, fluorescence 635/667 (AID 1065). To be noted: higher = more signal, COS7 lysate expressing mutant human TOR1A.
Assay [3] can be described thus: small molecules captured by biotinylated probe aFGF2 – biochemical, small-molecule microarray, fluorescence 635/667, stem cell growth factor project, primary screen (AID 1067).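 Further: measures binding of biotinylated aFGF2 protein to printed compounds on slides; z-score merges feature fluorescence and signal-to-noise across triplicate slides.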 Particulars: higher = more signal.
The nature of assay [4]: small molecules captured by biotinylated probe aFGF10 – biochemical, small-molecule microarray, fluorescence 635/667, stem cell growth factor project, primary screen (AID 1071).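 Further: score merges 667 nm spot intensity and signal to noise from triplicate slides.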 Particulars: higher = more signal.
Assay [5] concerns the target Neurogenic locus notch homolog protein 2 (Homo sapiens) (UniProt Q04721). Nature of the assay: small molecules binding Notch2 protein – biochemical, small-molecule microarray, 635 nm fluorescence, stem cell growth factors, primary screen (AID 1073). To be noted: higher = more signal.
Assay [6] has as its target Pro-neuregulin-1, membrane-bound isoform (Homo sapiens) (UniProt Q02297). Nature of the assay: small molecules binding neuregulin-1 protein – biochemical, small-molecule microarray, fluorescence 635/667, psychiatric disease protein project, primary screen (AID 1075).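 Further: score combines 667 nm spot fluorescence with signal to noise.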 To be noted: NRG1 binding, 635 nm fluorescence, higher = more signal.
In assay [7] the test system is Neuregulin-1 EGF-like domain. Nature of the assay: small molecules binding NRG1 EGF domain – biochemical, small-molecule microarray, 635 nm fluorescence, primary screen (AID 1081).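 Further: binding of the protein to compounds printed on small-molecule microarray slides.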 To be noted: higher = more signal.
Assay [8] can be described thus: FRG1 expression reporter modulators in myotubes – cell-based, C2C12 myotubes, firefly/Renilla luciferase, luminescence, FRG1 inhibition for FSHD, primary screen (AID 1084). To be noted: FRG1 promoter luciferase, higher = more signal, called active from +8 up or from −8 down.
The nature of assay [9]: small molecules captured by biotinylated probe aFST – biochemical, small-molecule microarray, fluorescence 635/667, stem cell growth factor project, primary screen (AID 1086).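 Further: score merges 667 nm fluorescence with signal-to-noise of each printed compound spot.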 Particulars: higher = more signal.
Assay [10] is described as follows: binders of probe aHhip on microarray, primary screen, stem cell growth factor project, biochemical, small-molecule microarray, fluorescence 635/667 (AID 1087).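 Further: score merges spot fluorescence at 667nm with spot signal to noise ratio.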 To be noted: higher = more signal.
Assay [11] deals with PRMT1 (protein arginine N-methyltransferase 1). The assay is described as follows: small molecules binding arginine methyltransferase PRMT1 – biochemical, small-molecule microarray, 635 nm fluorescence, primary screen (AID 1088).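 Further: binding of Prmt1 protein to compounds spotted on small-molecule microarray slides.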 Particulars: higher = more signal.
A short description of assay [12]: growth effects on S. cerevisiae YJM789 – YJM789 clinical isolate, OD600, 24 h, basal, primary screen (AID 1089).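 Further: growth of clinical yeast isolate S. cerevisiae YJM 789 seeded 1000 cells per well; test concentration not given here.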 To be noted: higher = more signal, called active from +8 up or from −8 down.
Assay [13] is described as follows: S. pombe growth modifiers, basal conditions – strain 972, OD600, 24 h, no modulator, primary screen (AID 1090).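 Further: basal condition with compound alone and no growth modifier present; test concentration not given here.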 To be noted: S. pombe 972 growth, higher = more signal, called active from +8 up or from −8 down.
Assay [14] is described as follows: budding yeast growth modifiers under rapamycin – strain BY4716, OD600, 96 h, primary screen (AID 1091). Further: test concentration not given here. To be noted: S. cerevisiae BY4716 + rapamycin, higher = more signal, called active from +8 up or from −8 down.
Assay [15] addresses Torsin-1A-interacting protein 2 (Homo sapiens) (UniProt Q8NFQ8). Nature of the assay: small molecules binding lysate-expressed LULL1 – cell lysate, human LULL1 lysate, 635/667 nm fluorescence, primary screen (AID 1092).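 Further: probe is lysate of COS7 cells overexpressing human LULL1; score merges per-feature 667 nm fluorescence with signal-to-noise.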 Particulars: small-molecule microarray, hLULL1 lysate binding, 635 nm fluorescence; higher = more signal.
Assay [16] can be described thus: optical density change of DRC41 E. coli – strain DRC41, OD650, 24 h, E. coli filamentation project, primary screen (AID 1093).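 Further: MC1000 strain lacking acrAB efflux and sulA so SOS filamentation is blocked; test concentration not given here.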 Particulars: E. coli DRC41 growth, higher = more signal, called active from +8 up or from −8 down.
Assay [17] is described as follows: probe aLefty2 binding to arrayed compounds – biochemical, biotinylated probe, 635/667 nm fluorescence, primary screen (AID 1094).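 Further: score merges spot fluorescence near 667 nm with spot signal-to-noise ratio.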 To be noted: small-molecule microarray, higher = more signal.
Assay [18] has as its system Noggin (protein binding on small-molecule microarray). Nature of the assay: small molecules binding Noggin protein – biochemical, 635/667 nm fluorescence, primary screen (AID 1095).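 Further: score merges 667 nm feature fluorescence with signal to noise over triplicate slides.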 To be noted: 635 nm fluorescence, higher = more signal.
In assay [19] the target is Neurogenic locus notch homolog protein 3 (Homo sapiens) (UniProt Q9UM47). Nature of the assay: small molecules binding NOTCH3 protein – biochemical, 635/667 nm fluorescence, primary screen (AID 1096). To be noted: small-molecule microarray, 635 nm fluorescence, higher = more signal.
Chain of Neurogenic locus notch homolog protein 3 (Homo sapiens) (Q9UM47 whole entry, looked up): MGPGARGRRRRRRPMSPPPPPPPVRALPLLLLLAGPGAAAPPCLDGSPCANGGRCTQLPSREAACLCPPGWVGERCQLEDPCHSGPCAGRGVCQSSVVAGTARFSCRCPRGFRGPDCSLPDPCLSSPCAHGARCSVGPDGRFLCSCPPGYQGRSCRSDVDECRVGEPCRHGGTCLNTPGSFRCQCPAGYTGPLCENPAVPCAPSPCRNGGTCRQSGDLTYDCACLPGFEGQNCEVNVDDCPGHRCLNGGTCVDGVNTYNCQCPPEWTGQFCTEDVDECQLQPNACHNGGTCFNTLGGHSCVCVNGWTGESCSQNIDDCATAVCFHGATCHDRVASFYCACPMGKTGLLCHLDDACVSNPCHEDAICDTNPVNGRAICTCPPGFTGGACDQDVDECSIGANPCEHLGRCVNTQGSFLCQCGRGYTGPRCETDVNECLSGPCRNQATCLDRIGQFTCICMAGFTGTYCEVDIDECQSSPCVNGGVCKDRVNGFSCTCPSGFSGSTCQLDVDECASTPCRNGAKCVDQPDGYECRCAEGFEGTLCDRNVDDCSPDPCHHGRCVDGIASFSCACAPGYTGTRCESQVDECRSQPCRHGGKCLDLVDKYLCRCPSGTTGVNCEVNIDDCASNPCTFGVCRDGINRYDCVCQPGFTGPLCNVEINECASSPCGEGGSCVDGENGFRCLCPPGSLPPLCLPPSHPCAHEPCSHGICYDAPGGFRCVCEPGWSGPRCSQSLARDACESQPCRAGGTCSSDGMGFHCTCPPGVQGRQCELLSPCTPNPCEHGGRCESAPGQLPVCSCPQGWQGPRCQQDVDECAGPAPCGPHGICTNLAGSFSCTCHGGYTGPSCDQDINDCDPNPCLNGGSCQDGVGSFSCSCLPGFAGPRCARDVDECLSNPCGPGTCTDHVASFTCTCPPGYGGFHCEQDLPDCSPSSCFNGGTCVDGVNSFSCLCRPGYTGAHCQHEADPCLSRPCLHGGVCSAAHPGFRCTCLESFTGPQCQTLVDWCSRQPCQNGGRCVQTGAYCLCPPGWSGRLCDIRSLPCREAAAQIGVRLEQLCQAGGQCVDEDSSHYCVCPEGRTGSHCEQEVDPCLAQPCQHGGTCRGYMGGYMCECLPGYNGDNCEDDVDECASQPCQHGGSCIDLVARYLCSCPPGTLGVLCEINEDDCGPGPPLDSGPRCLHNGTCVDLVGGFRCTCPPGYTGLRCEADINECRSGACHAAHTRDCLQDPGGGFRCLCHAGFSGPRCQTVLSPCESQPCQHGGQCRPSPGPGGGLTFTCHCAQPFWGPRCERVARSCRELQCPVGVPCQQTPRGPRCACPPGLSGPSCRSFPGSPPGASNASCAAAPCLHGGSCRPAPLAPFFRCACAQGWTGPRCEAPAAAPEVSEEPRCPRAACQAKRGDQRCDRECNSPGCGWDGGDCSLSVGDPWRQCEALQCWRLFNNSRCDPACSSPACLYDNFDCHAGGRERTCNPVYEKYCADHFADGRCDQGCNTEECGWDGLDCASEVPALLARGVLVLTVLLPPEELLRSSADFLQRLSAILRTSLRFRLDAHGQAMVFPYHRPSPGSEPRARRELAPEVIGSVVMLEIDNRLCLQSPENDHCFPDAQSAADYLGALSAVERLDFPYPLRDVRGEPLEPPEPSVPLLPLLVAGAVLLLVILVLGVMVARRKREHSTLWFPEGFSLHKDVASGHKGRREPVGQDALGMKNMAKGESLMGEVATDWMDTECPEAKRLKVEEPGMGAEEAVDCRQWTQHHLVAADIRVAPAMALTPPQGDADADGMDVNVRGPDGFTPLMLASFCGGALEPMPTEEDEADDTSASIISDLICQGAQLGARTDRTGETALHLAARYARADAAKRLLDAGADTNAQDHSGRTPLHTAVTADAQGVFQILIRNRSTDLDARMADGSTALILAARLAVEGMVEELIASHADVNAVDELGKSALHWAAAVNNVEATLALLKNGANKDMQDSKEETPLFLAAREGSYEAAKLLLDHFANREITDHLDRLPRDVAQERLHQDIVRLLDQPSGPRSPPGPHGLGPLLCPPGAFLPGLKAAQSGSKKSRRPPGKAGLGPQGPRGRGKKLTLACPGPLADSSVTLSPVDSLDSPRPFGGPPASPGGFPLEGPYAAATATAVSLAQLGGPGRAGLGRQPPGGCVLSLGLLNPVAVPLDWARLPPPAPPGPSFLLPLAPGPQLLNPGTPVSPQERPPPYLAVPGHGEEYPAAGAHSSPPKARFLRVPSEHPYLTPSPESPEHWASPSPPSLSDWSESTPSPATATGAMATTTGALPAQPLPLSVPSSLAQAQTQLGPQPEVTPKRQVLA
Assay [20] is described as follows: probe aEGFR binding to arrayed compounds – biochemical, biotinylated probe, 635/667 nm fluorescence, primary screen (AID 1097).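 Further: probe is a biotinylated anti-EGFR antibody binding compounds printed on slides; score combines fluorescence near 667 nm and signal to noise of each spot.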 To be noted: small-molecule microarray, higher = more signal.

Chain of Pro-neuregulin-1, membrane-bound isoform (Homo sapiens) (Q02297 whole entry, looked up, the tested form may be a part, canonical isoform): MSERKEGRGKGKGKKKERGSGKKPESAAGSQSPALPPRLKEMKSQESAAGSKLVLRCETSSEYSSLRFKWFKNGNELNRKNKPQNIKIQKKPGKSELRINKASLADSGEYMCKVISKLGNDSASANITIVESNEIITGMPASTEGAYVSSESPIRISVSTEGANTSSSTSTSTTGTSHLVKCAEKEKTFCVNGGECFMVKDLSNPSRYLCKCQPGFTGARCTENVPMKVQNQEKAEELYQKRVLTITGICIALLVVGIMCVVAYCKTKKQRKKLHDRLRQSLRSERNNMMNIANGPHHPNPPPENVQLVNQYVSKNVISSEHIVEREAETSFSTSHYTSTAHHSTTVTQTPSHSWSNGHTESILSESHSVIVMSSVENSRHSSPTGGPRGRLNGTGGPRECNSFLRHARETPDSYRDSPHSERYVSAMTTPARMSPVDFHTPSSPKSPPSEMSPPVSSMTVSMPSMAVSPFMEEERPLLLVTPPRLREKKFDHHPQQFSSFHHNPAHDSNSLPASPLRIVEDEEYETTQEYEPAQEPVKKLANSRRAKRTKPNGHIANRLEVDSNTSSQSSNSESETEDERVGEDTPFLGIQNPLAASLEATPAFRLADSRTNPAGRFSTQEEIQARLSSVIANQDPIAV
Chain of Torsin-1A-interacting protein 2 (Homo sapiens) (Q8NFQ8 whole entry, looked up): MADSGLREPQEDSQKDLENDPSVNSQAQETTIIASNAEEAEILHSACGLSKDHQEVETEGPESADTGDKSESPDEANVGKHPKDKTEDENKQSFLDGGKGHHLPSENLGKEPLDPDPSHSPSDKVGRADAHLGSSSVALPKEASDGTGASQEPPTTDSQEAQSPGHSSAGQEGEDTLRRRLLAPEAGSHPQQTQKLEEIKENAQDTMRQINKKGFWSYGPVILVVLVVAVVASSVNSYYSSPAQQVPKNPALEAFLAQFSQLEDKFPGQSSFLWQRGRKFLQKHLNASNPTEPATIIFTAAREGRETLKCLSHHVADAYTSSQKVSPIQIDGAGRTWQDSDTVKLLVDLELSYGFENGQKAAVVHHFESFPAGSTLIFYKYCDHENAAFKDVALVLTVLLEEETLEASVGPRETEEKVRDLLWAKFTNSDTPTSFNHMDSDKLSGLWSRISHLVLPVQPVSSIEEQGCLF

Turning to `CO[C@H]1O[C@H](CO)[C@@H](OC(=O)Nc2cccc(F)c2)[C@H](OC(=O)Nc2ccccc2)[C@@H]1OC(=O)Nc1ccccc1`, the composite z-score in [1] is -0.139; in assay [2], 0.995; in assay [3], 0.185; in assay [4], 1.17; in [5], 1.51; in assay [6] it was 1.51. Further, the composite z-score is 1.19 in [7]; 0.7 in assay [9]; -0.137 in [10]; 1.53 in [11]; 3.12 in [15]; 0.182 in assay [17]. The composite z-score amounted to 0.286 in [18], 1.09 in assay [19] and 0.181 in assay [20]. The z-score in assay [8] was 1.17 (inactive); in assay [12], 0.347 (inactive); in assay [13], 1.32 (inactive); in assay [14], 14.4 (active); in assay [16] it was -0.621 (inactive).

On to `COCCOC(=O)N1C(=O)[C@@]2(c3cc(C#Cc4ccc(OC)cc4)ccc31)[C@H](c1ccc(O)cc1)N1[C@H](c3ccccc3)[C@H](c3ccccc3)OC(=O)[C@H]1[C@@H]2C(=O)N1CCc2cc(OC)c(OC)cc2C1`, for which the composite z-score in assay [1] worked out at 0.0419; in assay [2], 0.87; in assay [3], 0.0415; in assay [4], 0.475; in assay [5], 0.971; in assay [6], 0.71. The composite z-score in [7] is 0.898; in assay [9] it was 0.611; in assay [10], 0.0873; in assay [11], 1.55; in assay [15] it was 2.49; in [17] it was -0.0412. The values for the composite z-score in assay [18], in assay [19] and in [20] were 0.75, 1.08 and -0.115, respectively. Besides, the z-score in [8] is -0.0112 (inactive); in [12] it was 0.728 (inactive); in [13], -0.133 (inactive); in assay [14], 0.803 (inactive); in assay [16] it was 1.37 (inactive).

For `COC(=O)[C@@]1(CCS(=O)(=O)c2ccccc2)N=C(c2ccc(OCCCO)cc2)O[C@H]1c1ccccc1CN=[N+]=[N-]`, the composite z-score in assay [1] was 0.959; in [2] it was 0.38; in assay [3], -0.0533; in assay [4], -0.303; in assay [5], 0.914; in assay [6], 0.975. In addition, the composite z-score was 1.23 in [7]; 0.883 in [9]; -0.0634 in [10]; 1.38 in [11]; 3.01 in assay [15]; 0.0054 in assay [17]. Moreover, the composite z-score in assay [18] turned out to be 0.338; in assay [19], 1; in assay [20] it was 0.127. Also, the z-score in assay [8] was -3.26 (inactive); in assay [12], 0.265 (inactive); in assay [13], 1.18 (inactive); in assay [14] it was 34.4 (active); in [16], 0.706 (inactive).

Take `C=CC[C@]1(C(=O)NCc2ccccc2)N=C(c2ccc(OCCCO)cc2)O[C@H]1c1ccccc1N=[N+]=[N-]`: the composite z-score in [1] was -0.158; in [2], 1.46; in assay [3] it was 0.282; in assay [4], 0.399; in assay [5] it was 1.13; in assay [6] it was 1.24. Further, the composite z-score is 1.04 in [7]; 1.08 in [9]; -0.171 in [10]; 1.22 in assay [11]; 3.24 in assay [15]; 0.17 in assay [17]. In addition, the composite z-score is 0.0073 in [18], 1.11 in assay [19] and 0.0968 in assay [20]. Moreover, the z-score is -0.71 (inactive) in assay [8]; -1.33 (inactive) in assay [12]; 0.0342 (inactive) in [13]; 0.511 (inactive) in [14]; 0.73 (inactive) in assay [16].

With `COc1cc2c(cc1OC)CN(C(=O)[C@H]1[C@@H]3C(=O)O[C@@H](c4ccccc4)[C@@H](c4ccccc4)N3[C@@H](c3ccc(O)cc3)[C@]13C(=O)Nc1ccc(C#CCCO)cc13)CC2`, the composite z-score in [1] is 0.0257; in assay [2], 0.322; in [3], -0.0659; in [4], 0.519; in assay [5], 0.0774; in assay [6], 1.63. Further, the composite z-score is 1.28 in assay [7]; -0.0227 in assay [9]; -0.125 in assay [10]; 1.56 in [11]; 2.44 in assay [15]; -0.145 in assay [17]. Moreover, the values for the composite z-score in [18], in assay [19] and in [20] were 0.837, 0.434 and -0.152, respectively. Further, the z-score in assay [8] is -0.845 (inactive); in [12] it was 1 (inactive); in assay [13], -0.0822 (inactive); in assay [14], 1.91 (inactive); in assay [16], 1.32 (inactive).

In the case of `COC(=O)c1c(CC[C@@H](CO)NC(=O)NCCn2cc(C3(O)CCCC3)nn2)oc(C(C)=O)c1C(=O)OC`, the composite z-score in [1] is -0.465; in [2] it was 0.24; in assay [3] it was 0.127; in [4] it was 0.173; in assay [5] it was -0.119; in assay [6], 0.718. In addition, the composite z-score was 0.685 in [7]; -0.204 in assay [9]; -0.184 in [10]; 0.463 in assay [11]; 3.24 in assay [15]; -0.23 in [17]. The composite z-score is 0.0587 in assay [18], -0.33 in assay [19] and -0.0778 in [20]. The z-score in assay [8] is -0.598 (inactive); in [12], -0.539 (inactive); in [13] it was -0.263 (inactive); in assay [14] it was -0.0147 (inactive); in [16], -0.918 (inactive).

As for `C=CCOC(=O)[C@H]1[C@@H]2C(=O)O[C@@H](c3ccccc3)[C@@H](c3ccccc3)N2[C@@H](c2ccc(OCCOC(=O)[C@H]3C[C@H]4C(=O)N[C@@H](CCCCN(C)C)C(=O)N4[C@H]3c3ccc(O)cc3)cc2)[C@]12C(=O)Nc1ccc(I)cc12`, the composite z-score in assay [1] was -0.38; in assay [2] it was 1.01; in assay [3] it was 0.0266; in assay [4] it was 0.948; in assay [5], 1.33; in assay [6], 1.77. The composite z-score in assay [7] was 1.3; in assay [9] it was 0.0907; in assay [10], -0.274; in assay [11], 1.55; in assay [15] it was 2.49; in assay [17], 0.172. Also, the composite z-score in assay [18] is 1.73; in assay [19], 1.07; in assay [20] it was 0.124. The z-score in assay [8] was 1.49 (inactive); in assay [12] it was -0.0743 (inactive); in assay [13], -0.526 (inactive); in assay [14], -0.698 (inactive); in assay [16] it was -0.411 (inactive).

In the case of `CC(C)C(O)C1C=CC2C(=O)NC(=O)C2N1Nc1ccc(Cl)cc1Cl` (stereo not given), the composite z-score in assay [1] is 0.889; in assay [2], 0.206; in assay [3], -0.0675; in assay [4], -0.0108; in assay [5], 0.514; in [6] it was 1.98. The composite z-score in [7] is 1.16; in assay [9], 0.464; in assay [10], -0.0645; in [11], 0.119; in assay [15], 3.18; in assay [17] it was 0.112. The composite z-score in assay [18] was -0.463; in assay [19] it was 0.0316; in assay [20] it was -0.122. In addition, the z-score in assay [8] is -0.903 (inactive); in assay [12], 0.376 (inactive); in [13] it was -0.843 (inactive); in assay [14], 1.5 (inactive); in assay [16], -0.805 (inactive).

Turning to `COc1ccc(C(=O)Nc2ccc(CN3C(=O)[C@]4(O[C@H](CCO)[C@@H]([Si](C)(C)c5ccc(OC)cc5)[C@@H]4C)c4ccccc43)cc2)cc1`, the composite z-score was -0.329 in [1]; 0.0876 in assay [2]; -0.087 in assay [3]; 0.245 in assay [4]; 0.561 in assay [5]; 0.77 in assay [6]. Besides, the composite z-score in assay [7] was 0.836; in [9], 0.305; in assay [10], 0.432; in assay [11], 1.47; in assay [15] it was 2.17; in [17], 0.0412. Moreover, the composite z-score was 0.827 in [18], 1.13 in [19] and -0.183 in [20]. Moreover, the z-score was -4.05 (inactive) in assay [8]; -0.0534 (inactive) in [12]; -12.2 (active) in [13]; 1.62 (inactive) in [14]; -0.324 (inactive) in assay [16].
